Source: PubChem
M1 PAM: human CHRM1 positive allosteric modulation; P11229; CHO-K1 hM1, Fluo-8 calcium fluorescence, ACh EC20; 0% = ACh EC20, 100% = maximal ACh; activation, % at 3 µM; 360,000 tested, 0.088% active; AID 588819; in the data active = activation above about 19%, passing the limit was not always enough
Target sequence (P11229 whole entry, looked up): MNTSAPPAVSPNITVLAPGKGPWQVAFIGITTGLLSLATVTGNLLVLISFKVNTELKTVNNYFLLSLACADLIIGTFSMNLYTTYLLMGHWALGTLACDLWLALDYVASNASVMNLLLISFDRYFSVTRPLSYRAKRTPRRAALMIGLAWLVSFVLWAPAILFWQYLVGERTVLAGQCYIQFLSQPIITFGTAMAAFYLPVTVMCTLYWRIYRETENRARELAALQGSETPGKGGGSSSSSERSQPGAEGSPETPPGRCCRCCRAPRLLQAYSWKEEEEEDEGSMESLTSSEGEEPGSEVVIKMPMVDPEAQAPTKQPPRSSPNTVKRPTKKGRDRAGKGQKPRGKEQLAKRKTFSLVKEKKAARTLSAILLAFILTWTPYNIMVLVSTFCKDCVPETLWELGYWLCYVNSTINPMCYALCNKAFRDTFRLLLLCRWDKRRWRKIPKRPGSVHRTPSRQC
CHO-K1 Ca PAM: M1 PAM counterscreen hit in parental CHO-K1 cells | ATP EC20, Fluo-8 calcium fluorescence; 0% at ATP EC20, 100% at ATP max | activation, % at 3 µM | 360,000 tested, 0.02% active | AID 602247;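 active = activation above the run cutoff, the mean activation of all test compounds plus 3 SD, cut at about 40% in these data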;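 note: peak over basal fluorescence ratio in a 140 s read after ATP addition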
CHRM1 antagonist: human CHRM1 antagonism; inhibition, % at 3 µM; P11229; CHO-K1 hM1, Fluo-8 calcium fluorescence, ACh EC80 antagonist; 360,000 tested, 1.3% active;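 active = percent inhibition above its own plate's cutoff, namely the mean of that plate's compound wells plus 3 SD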;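 note: peak over basal fluorescence ratio during 140 s after agonist addition; 0% = ACh EC80 plus DMSO and 100% = DMSO alone without agonist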
CHO-K1 Ca antag: M1 antagonist counterscreen hit in parental CHO-K1 cells | ATP-induced calcium, Fluo-8 fluorescence | inhibition, % at 3 µM | 360,000 tested, 0.6% active | AID 602250;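 active = inhibition above a per-plate cutoff, the plate's mean sample inhibition plus 3 SD, cut at about 24% in these data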;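 note: 0% = DMSO plus EC80 ATP and 100% = DMSO alone without ATP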
M1 ag parental: counter-screen for M1 agonists: effect in parental CHO-K1 cells | Fluo-8 calcium fluorescence; scaled to maximal ATP response, vehicle zero | activation, % at 3 µM | 360,000 tested, 0.48% active; in the data active = activation above about 15%;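 note: untransfected CHO-K1 host cells lacking M1 receptor as counterscreen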
CHRM1 agonist: human M1 muscarinic receptor agonism; CHO-K1 hM1, Fluo-8 calcium fluorescence, agonist mode; 0% DMSO, 100% acetylcholine EC100; activation, % at 3 µM; 360,000 tested, 0.33% active;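 active = activation above the run's mean compound activation plus 3 SD, cut at about 16% in these data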;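 note: peak over basal fluorescence ratio within a 140 s kinetic read after compound addition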
Starred values were filed as active, the others as inactive; . = not tested or not shown. Sampled rows, rich in hits. Any-hit rate of the full collection: about 2.3%.

SMILES	M1 PAM	CHO-K1 Ca PAM	CHRM1 antagonist	CHO-K1 Ca antag	M1 ag parental	CHRM1 agonist
COCCNC(=O)C1(C)CCCN(C(=O)c2ccccc2C(F)(F)F)C1 (stereo not given)	10	19	-8	-7	1	1
CCc1ccc(N2CC(C(=O)N3CCN(c4ccc([N+](=O)[O-])cc4)CC3)CC2=O)cc1 (stereo not given)	8	-4	-11	15	-1	-5
CC(=C/c1ccccc1)/C=N/n1cnnc1	1	15	0	1	2	22*
COc1ccc(C2(c3ccc(OC)cc3)NC(=O)N(CC(=O)NCC(C)c3ccccc3)C2=O)cc1 (stereo not given)	-9	12	15	-11	8	2
COCCNc1nc(NCc2ccccc2)nc2ccsc12	-33	-16	100*	95*	77*	79*
NNC(=O)CS(=O)(=O)CS(=O)(=O)CC(=O)NN	2	-20	-2	72*	-1	-1
COc1ccc(NC(=O)CN(C)C(=O)Cc2n[nH]c(=O)c3ccccc23)cc1	6	-8	-8	-9	0	-4
CCCCCN(C(=O)CCC(=O)OCc1cccc(C(F)(F)F)c1)c1c(N)n(CCCC)c(=O)[nH]c1=O	13	5	-23	-10	0	0
c1ccc(C(c2nnnn2C2CCCC2)N2CCCCCC2)nc1 (stereo not given)	-27	-6	34*	19	0	-13
O=C(C(Cc1ccccc1)n1cccc1)N1CCN(Cc2ccccc2)CC1 (stereo not given)	-31	15	92*	10	7	-5
Cc1ccc(/C=C/S(=O)(=O)Nc2ccc(C)cc2)cc1	13	25	-7	2	0	-8
CCC(C)N1CCCC1C(=O)Nc1c(C)cc(C)cc1C (stereo not given)	-6	-10	17	25*	-1	-5
C[C@H](NC(=O)C1CCN(S(=O)(=O)c2ccccc2)CC1)C(=O)NCc1ccc(F)cc1	7	9	-14	-8	1	-2
CCCCc1nc2cc(C(=O)NCc3nccn3CC)ccc2o1	-24	17	87*	-12	0	-6
CCOC(=O)N1CCN(c2ncnc3c2[nH]c2ccc(F)cc23)CC1	-15	-6	28*	19	9	3
CCN(c1cccc(C)c1)S(=O)(=O)c1ccc2c3c(cccc13)C(=O)N2	0	-8	6	28*	1	-3
CC(=O)NC(N(C#N)c1nc(Cl)nc(N(C)C)n1)C(Cl)(Cl)Cl (stereo not given)	10	-10	-12	4	0	-2
CCOC(=O)C1CCCN(C(=S)NC2CCCCC2)C1 (stereo not given)	-8	13	2	-16	1	39*
Cc1ccc(CN(C)C[C@@H]2OCc3cnnn3CCCC(=O)N([C@H](C)CO)C[C@H]2C)cc1	6	2	-11	8	0	-9
O=C(Cc1ccc(Br)cc1)NNC(=O)c1cccs1	0	-11	-4	-2	0	-2
Cc1cc(C)c(C#N)c(SCc2nnc(-c3ccccc3)o2)n1	-19	-17	24*	25*	1	-7
CC(C(=O)Nc1cccc([N+](=O)[O-])c1)[n+]1ccccc1 (stereo not given)	11	6	-7	-2	1	-10
O=C1c2ccccc2C(c2nnnn2-c2ccc3c(c2)OCCO3)N1Cc1ccccc1 (stereo not given)	.	7	.	-17	1	.
CCn1cc(C(=O)NCCCN2CC(C)CC(C)C2)c(=O)c2cc(S(=O)(=O)N(C)C3CCCCC3)ccc21 (stereo not given)	-13	-3	12	-8	0	-6
COC(=O)[C@@]1(Cc2ccccc2)[C@H]2C(=O)N(C)C(=O)[C@H]2[C@H]2CN=C(SCC(=O)c3ccccc3)N21	-32	9	102*	-2	1	-11
SMILES	M1 PAM	CHO-K1 Ca PAM	CHRM1 antagonist	CHO-K1 Ca antag	M1 ag parental	CHRM1 agonist
Cc1ccc2c(c1)CO[C@@]21O[C@H](CCO)C[C@H](O)[C@H]1O	-6	-6	1	6	0	-3
Cn1cc([N+](=O)[O-])c(C(=O)N2CCN(Cc3ccc4c(c3)OCO4)CC2)n1	12	-23	-2	8	0	4
COc1ccc(/C(C)=N/NC(=O)c2ccc(CSc3nncn3C)cc2)cc1	-5	15	13	9	15*	-3
CC(NCc1ccc(S(N)(=O)=O)cc1)C(=O)NCc1ccccc1 (stereo not given)	10	7	-10	-8	0	-8
COc1cc(/C=N/NC(=O)c2ccc(CN3C(=O)c4cccc5cccc3c45)cc2)cc(OC)c1O	6	3	-1	6	15*	13
CC(C)(C)c1csc(NC(=O)C2=COCCO2)n1	-15	-20	40*	-9	0	-6
O=C(CCCc1nc2ccccc2s1)NCc1ccccc1	8	15	1	3	9	-7
CCc1ccc(NC(=O)NCCN2CCN(c3ccc(OC)cc3)CC2)cc1	-3	12	7	1	15*	-4
CCc1ccccc1NC(=O)NC1CC2CCC(C1)N2Cc1cccs1 (stereo not given)	-32	7	45*	-19	0	-13
CCOc1cccc(C(=O)NC(=S)Nc2ccc(N3CCN(CC)CC3)cc2)c1	-35	23	81*	0	2	-16
CC1CCC(C(C)C)C(OC(=O)CSc2nccc(=O)[nH]2)C1 (stereo not given)	-7	6	13	-1	0	-7
OC(COC(c1ccccc1)c1ccccc1)CN1CCc2ccccc2C1 (stereo not given)	-25	12	12	-1	4	-8
CCN(CC)CCCOC(=O)C1(c2ccccc2)CCCC1	-19	1	99*	-3	1	-5
CC(CCc1ccccc1)NC(=O)CNC(=S)N(Cc1cccs1)C1CCCC1 (stereo not given)	5	18	-8	-12	0	-6
CC(N)c1csc(Nc2nncc3ccccc23)n1 (stereo not given)	9	11	102*	0	3	-9
CC(C)Cn1c(-c2csc3c2CCCC3)n[nH]c1=S	-34	-15	44*	15	0	-15
Cc1cccc(NC(=O)CSc2nc3ccccc3c(=O)n2C)c1C	-20	-9	33*	15	12	2
Fc1ccccc1Cn1c2[n+](c3ccc(C(F)(F)F)cc31)CCCCC2	-20	6	34*	-3	0	-9
O=C(NNC(=O)c1cnccc1C(F)(F)F)c1ccccc1	7	7	-3	16	16*	1
